Assay outcomes deposited in PubChem BioAssay by National Center for Advancing Translational Sciences (NCATS).
ELG1 repair inh – blocks ELG1-dependent DNA repair in HEK293T cells; Potency, µM (titrated, usually from 46.1 µM), for inactives: top-dose activity change, negative = inhibition, most hits filed as inhibitors; 330,000 compounds, 2.3% hits; HEK293T ELG1-luciferase reporter, luminescence, 16 h; DNA damage induced by 5-fluorouridine; also: % is scaled to controls: 0 for no effect and ±100 for the full control effect; nearly all actives have a fitted effect of over 55% in size
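Step one: seed 2,000 cells per well. Step two: pin-transfer compound or DMSO alongside 5-fluorouridine. Step three: incubate 16 hr, 37 °C, 5% CO2. Step four: add ONE-Glo, wait 30 min, read luminescence.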
NPC1 promoter act – activates the NPC1 promoter; Huh7 NPC1 promoter luciferase reporter, 24 h; Potency, µM (top dose mostly 9.22 µM), inactives show at the highest dose activation, usual class: activators; 320,000 compounds, 2.4% hits; AID 485313; also: % of control where 0% means no effect; nearly all actives have a fitted effect of over 60% in size
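Luminescence read-out of NPC1 promoter-driven luciferase in stably transfected Huh7 cells; compounds delivered in DMSO and left 24 h at 37C, 5% CO2, qHTS titration format.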
FLuc counter – inhibits or activates purified firefly luciferase, miR-21 counter-screen. Potency, µM (doses to about 57.5 µM), for the others: top-dose activity change, negative = inhibition, hits mostly inhibitors. purified FLuc, Km substrates, luminescence inhibition. 360,000 compounds, 6.9% hits;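 also: plate controls were vehicle for no effect and reference inhibitor for full effect; nearly all actives have a fitted effect of over 55% in size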
Target sequence (P08659 whole entry, looked up): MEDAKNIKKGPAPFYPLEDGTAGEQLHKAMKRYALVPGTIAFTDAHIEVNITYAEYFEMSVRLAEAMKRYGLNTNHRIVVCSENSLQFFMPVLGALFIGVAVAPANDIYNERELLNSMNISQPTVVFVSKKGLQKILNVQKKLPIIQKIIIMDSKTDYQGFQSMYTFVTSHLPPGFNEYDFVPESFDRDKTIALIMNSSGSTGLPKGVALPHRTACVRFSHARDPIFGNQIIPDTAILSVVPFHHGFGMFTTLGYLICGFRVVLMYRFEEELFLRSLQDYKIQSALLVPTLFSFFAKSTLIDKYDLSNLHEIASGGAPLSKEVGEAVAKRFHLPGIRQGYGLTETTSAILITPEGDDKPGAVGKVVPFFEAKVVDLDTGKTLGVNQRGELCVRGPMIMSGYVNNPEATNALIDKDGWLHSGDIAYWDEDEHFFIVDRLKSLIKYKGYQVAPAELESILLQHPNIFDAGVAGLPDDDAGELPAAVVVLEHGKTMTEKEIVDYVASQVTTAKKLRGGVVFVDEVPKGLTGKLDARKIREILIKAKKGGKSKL
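Purified P. pyralis luciferase (10nM final) with 10uM D-luciferin and 10uM ATP (Km levels) in 50mM Tris acetate pH 7.5, 10mM Mg acetate, 0.01% Tween-20, 0.05% BSA; qHTS 6-point titration, ~60 µM downward; luminescence read.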
Rab9 prom act – Rab9 promoter activation | Huh7 Rab9 promoter-luciferase reporter, luminescence, 24 h | Potency, µM (highest dose often 9.22 µM), without a hit: at the top dose activation, negative = inhibition, hits mostly activators | 320,000 compounds, 2.8% hits; also: % of control where 0% means no effect; nearly all actives have a fitted effect of over 60% in size
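Promoter activation is measured as luciferase luminescence in Huh7 cells stably transfected with a Rab9 promoter–luciferase construct, following 24 h compound exposure at 37 °C and 10 min reagent incubation at ambient temperature.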
SMN2 splice enh – SMN2 splice variant enhancement. HEK293 SMN2-luciferase splicing reporter, luminescence, 30-36 h. Potency, µM (highest dose often 46.1 µM), without a hit: at the highest dose activity change, positive = activation, actives largely listed as activators. 210,000 compounds, 2.8% hits; also: % of control where 0% means no effect; nearly all actives have a fitted effect of over 55% in size
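HEK293 cells carry an SMN2 […]–luciferase reporter in which exon 7 inclusion puts luciferase in frame. Cells were plated 10-12 h before compound addition, then incubated 30-36 h at 37C. ONE-Glo luminescence was read; sodium butyrate at 4.5 mM final served as control.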
ELG1 genotox – genotoxicity induction in ELG1-luciferase HEK293T cells; HEK293T ELG1-luciferase reporter, luminescence, 16 h; Potency, µM (top dose mostly 46 µM), for the others: at the highest dose activity change, positive = activation, most hits filed as activators; 330,000 compounds, 1.3% hits; also: % of control where 0% means no effect; nearly all actives have a fitted effect of over 60% in size
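16 hr compound incubation (37 °C, 5% CO2) of HEK293T cells carrying luciferase-tagged ELG1; luciferase then measured by ONE-Glo luminescence after 30 min at RT.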
* marks the source's active call; other numbers are inactive results; [ ] = remark or other dose. In the library only some 9.3% were active in any assay of this set; here they are far more common. Calls follow the shape of the dose curve; as a rule, active = well fitted curve in the direction sought with a large enough effect; inconclusive = small, poorly fitted or top-dose-only effect, or another doubt; inactive = no such curve, though single readings can be large; an effect the other way counts as inactive or inconclusive. Potency is read from the fitted curve at half-maximal effect.

`O=C1CC(c2ccccc2)CC(O)=C1C=Nc1ccccc1` (configuration not stated) gave ELG1 repair inh -10%, NPC1 promoter act -4%, FLuc counter 17µM*, Rab9 prom act 1%, SMN2 splice enh -4% and ELG1 genotox 0%.
`CC1=Nc2ccccc2N=C(NC(=O)CSC(=S)N2CCN(C)CC2)C1c1ccccc1` (configuration not stated) gave ELG1 repair inh -11%, NPC1 promoter act 2%, FLuc counter 4%, Rab9 prom act -2% and ELG1 genotox -6%.
`Cc1ccc(-c2n[nH]c(=S)n2/N=C/C=C\c2ccccc2[N+](=O)[O-])cc1` gave ELG1 repair inh -5%, NPC1 promoter act -3%, FLuc counter -2%, Rab9 prom act 1%, SMN2 splice enh 16% and ELG1 genotox 1%.
Screening O=C(NNc1c2ccccc2nc2ccccc12)c1ccccc1Cl returned ELG1 repair inh -8%, NPC1 promoter act -1%, FLuc counter 2%, Rab9 prom act -5% and ELG1 genotox 4%.
CCOc1ccc(OCCCN(C)C)cc1 was read as ELG1 repair inh 13%, NPC1 promoter act 5%, FLuc counter 1%, Rab9 prom act 1%, SMN2 splice enh inconclusive and ELG1 genotox 1%.
`CCN(CC)S(=O)(=O)c1cccc(-c2nc3n(n2)Cc2ccccc2-3)c1` gave ELG1 repair inh -2%, NPC1 promoter act inconclusive, FLuc counter 12µM*, Rab9 prom act inconclusive, SMN2 splice enh -16% and ELG1 genotox 5%.
Screening Cc1cc(C)cc(C(=O)Oc2coc(CSc3nnc(NC(=O)C4CC4)s3)cc2=O)c1 returned ELG1 repair inh -11%, NPC1 promoter act -2%, FLuc counter 7%, Rab9 prom act 0%, SMN2 splice enh 12% and ELG1 genotox -6%.
For Cc1c(N(CC(=O)O)S(=O)(=O)c2ccccc2)c(=O)n(-c2ccccc2)n1C the results were ELG1 repair inh 4%, NPC1 promoter act 1%, FLuc counter -15%, Rab9 prom act -17%, SMN2 splice enh 2% and ELG1 genotox 0%.
Screening CCOC(=O)c1ccc(-n2cc(C(=O)c3cccnc3)nn2)cc1 returned ELG1 repair inh -1%, NPC1 promoter act -23%, FLuc counter inconclusive, Rab9 prom act -1% and ELG1 genotox -3%.
CC(C)n1nnnc1SCC(=O)c1ccc2c(c1)OCCO2 was read as ELG1 repair inh inconclusive, NPC1 promoter act 3.5µM*, FLuc counter 4.8µM*, Rab9 prom act 3.5µM*, SMN2 splice enh -9% and ELG1 genotox 11%.
`CCOc1ccc(NC(=S)N=Nc2c(O)[nH]c3ccccc23)cc1` gave ELG1 repair inh inconclusive, NPC1 promoter act -8%, FLuc counter -16%, Rab9 prom act -4%, SMN2 splice enh -41% and ELG1 genotox -10%.
O=C(NCC1COc2ccccc2O1)C1CCCN(S(=O)(=O)c2cccc3cccnc23)C1 (configuration not stated) was read as ELG1 repair inh 15µM*, NPC1 promoter act -1%, FLuc counter 10%, Rab9 prom act -5%, SMN2 splice enh -34% and ELG1 genotox -8%.
For O=C(NCc1cccs1)Nc1ccc(Cl)cc1 the results were ELG1 repair inh inconclusive, NPC1 promoter act inconclusive, FLuc counter inconclusive, Rab9 prom act inconclusive, SMN2 splice enh 10µM* and ELG1 genotox 11%.
`COc1ccc(Nc2nc(Nc3ccc(OC)cc3)nc(-n3[nH]c(=O)c(C)c3C)n2)cc1` gave ELG1 repair inh 2.3µM*, NPC1 promoter act 1%, FLuc counter -16%, Rab9 prom act 0%, SMN2 splice enh -16% and ELG1 genotox -8%.
Screening CC1CCCC(C)N1C(=O)COC(=O)c1cccc(S(=O)(=O)N(C)c2ccccc2)c1 (configuration not stated) returned ELG1 repair inh -26%, NPC1 promoter act -2%, FLuc counter inconclusive, Rab9 prom act -5% and ELG1 genotox -3%.
CCN(CC)S(=O)(=O)c1cccc(NC(=O)COC(=O)c2cc(C)oc2C)c1 was read as ELG1 repair inh 21µM*, NPC1 promoter act -5%, FLuc counter 2%, Rab9 prom act 3%, SMN2 splice enh -7% and ELG1 genotox -8%.
`CCCCn1nc(NC(=O)CCC)c2cc3cc(OC)ccc3nc21` gave ELG1 repair inh 13%, NPC1 promoter act 20%, FLuc counter -2%, Rab9 prom act 4% and ELG1 genotox 7%.
`O=C(N/N=C/c1c[nH]c2ccccc12)c1ccccc1` gave ELG1 repair inh inconclusive, NPC1 promoter act inconclusive, FLuc counter 13µM*, Rab9 prom act inconclusive and ELG1 genotox inconclusive.
`Cc1cccc(-n2c(-c3csc(C)c3C)n[nH]c2=S)c1` gave ELG1 repair inh -12%, NPC1 promoter act 0%, FLuc counter inconclusive, Rab9 prom act -1%, SMN2 splice enh -2% and ELG1 genotox 1%.
Screening COc1ccc(/C=N/NC(=O)c2cc(-c3ccc4c(c3)OCO4)n[nH]2)cc1OC returned ELG1 repair inh 15µM*, NPC1 promoter act 10%, FLuc counter inconclusive, Rab9 prom act 0%, SMN2 splice enh 11% and ELG1 genotox 0%.
Screening CCOc1ncccc1C(=O)OCC(=O)Nc1ccc(-c2nc3ccc(C)cc3s2)cc1 returned ELG1 repair inh inconclusive, NPC1 promoter act 0.45µM*, FLuc counter 5.4µM*, Rab9 prom act 0.35µM*, SMN2 splice enh 1.6µM* and ELG1 genotox 7.3µM*.
`COc1cc(/C=N/NC(=O)c2cc(-c3cccs3)nc3ccccc23)ccc1O` gave ELG1 repair inh inconclusive, NPC1 promoter act -2%, FLuc counter 6.7µM*, Rab9 prom act -1% and ELG1 genotox -1%.
For c1ccc(-c2cccs2)nc1 the results were ELG1 repair inh -13%, NPC1 promoter act 1%, FLuc counter 5%, Rab9 prom act 0% and ELG1 genotox -2%.
CC(=O)NN1C(=O)c2ccc(Oc3ccc4c(c3)C(=O)N(NC(C)=O)C4=O)cc2C1=O was read as ELG1 repair inh 6%, NPC1 promoter act -2%, FLuc counter 1%, Rab9 prom act -2%, SMN2 splice enh 0% and ELG1 genotox 2%.
Screening COc1ccc(/C=C/C(=O)Nc2ccccc2C(=O)N2CCCC2)cc1 returned ELG1 repair inh 0%, NPC1 promoter act inconclusive, FLuc counter 9.5µM*, Rab9 prom act inconclusive, SMN2 splice enh 8% and ELG1 genotox 15%.
`O=C(N/N=C/c1ccc2c(c1)OCO2)c1cc(-c2ccccc2)nc2ccccc12` gave ELG1 repair inh inconclusive, NPC1 promoter act 1%, FLuc counter 11µM*, Rab9 prom act -3%, SMN2 splice enh -11%[1.84 µM] and ELG1 genotox 0%.
For Cc1cccc(NC(=O)c2cc(-c3ccc(C)s3)nc3ccccc23)n1 the results were ELG1 repair inh 6.5µM*, NPC1 promoter act 3%, FLuc counter 11µM*, Rab9 prom act 0%, SMN2 splice enh -31% and ELG1 genotox -9%.
CCCCNC(=O)/C(C#N)=C/c1cccnc1 was read as ELG1 repair inh 2%, NPC1 promoter act 4%, FLuc counter 1%, Rab9 prom act 3%, SMN2 splice enh 5µM* and ELG1 genotox 13%.
